Assay outcomes from PubChem BioAssay.
HTT aggregate – inhibitors of mutant huntingtin aggregate formation in PC12 cells; PC12 HttQ103-GFP aggregates, Acumen cytometry, 40 h; Potency, µM (series often up to 46.1 µM), hits mostly inhibitors; 220,000 tested, 1.1% active; AID 1688; active = well fitted curve in the direction sought with a large enough effect; inconclusive = small, poorly fitted or top-dose-only effect, or another doubt; inactive = no such curve, though single readings can be large; an effect the other way counts as inactive or inconclusive; note: nearly all actives have a fitted effect of over 60% in size
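Ecdysone-promoter PC12 model expressing HTT exon 1 Q103 fused to GFP, induced by tebufenozide at 100 nM final. Compounds titrated; aggregates sized 1–25 µm scored on a 488 nm laser cytometer.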
ALDH1A1 inh – ALDH1A1 (human) enzyme inhibition. P00352. Purified ALDH1A1, NADH fluorescence, propionaldehyde substrate. Potency, µM (doses to about 75.3 µM), hits mostly inhibitors. 220,000 tested, 7.3% active
JMJD2E inh – JMJD2E (human) inhibition. JMJD2E catalytic domain, FDH-coupled NADH fluorescence (FDH is formaldehyde dehydrogenase). Potency, µM (highest dose often 57.1 µM), most hits filed as inhibitors. 230,000 tested, 1.6% active. B2RXH2; note: nearly all actives have a fitted effect of over 50% in size
Target sequence (B2RXH2 1-337 limits assumed): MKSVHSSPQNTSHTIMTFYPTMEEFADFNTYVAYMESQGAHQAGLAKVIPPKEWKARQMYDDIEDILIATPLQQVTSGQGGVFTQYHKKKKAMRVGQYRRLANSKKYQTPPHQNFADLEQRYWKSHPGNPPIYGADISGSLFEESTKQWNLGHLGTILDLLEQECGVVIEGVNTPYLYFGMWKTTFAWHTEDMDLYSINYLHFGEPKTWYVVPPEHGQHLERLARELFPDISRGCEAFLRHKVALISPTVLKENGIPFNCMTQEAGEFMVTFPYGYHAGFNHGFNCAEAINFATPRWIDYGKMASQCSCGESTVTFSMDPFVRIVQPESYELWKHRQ
LMNA splice mod – changes lamin A minigene splicing in HeLa cells; 200,000 tested, 0.01% active; Potency, µM (highest dose often 46.1 µM), actives largely listed as inhibitors; HeLa LMNA splicing GFP/RFP minigene ratio, 48 h; active = well fitted inhibition curve with a large enough effect in the signal ratio, with a control signal flat, not every such curve was filed as active; inconclusive = small, poorly fitted or top-dose-only effect, or effect the other way, or a change in a side signal; the % refers to the signal ratio
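S3 HeLa cells stably expressing lamin A-EGFP splicing minigene plus DsRed2, 600 cells/well, 48 h compound exposure at 37C. Laser-scanning cytometry; analysed as GFP (500-530 nm)/RFP (575-640 nm) total intensity ratio; 0.5% DMSO vehicle.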
HTT ATP protect – protects HTT-Q103 PC12 cells, measured by ATP; 230,000 tested, 0.14% active; Potency, µM (doses to about 56.4 µM), most hits filed as activators; PC12 HTT-Q103 induced, cytoprotection, ATP luminescence, 40 h; active = well fitted curve in the direction sought with a large enough effect; inconclusive = small, poorly fitted or top-dose-only effect, or another doubt; inactive = no such curve, though single readings can be large; an effect the other way counts as inactive or inconclusive; note: nearly all actives have a fitted effect of over 45% in size
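Stable PC12 Q103-GFP cells in serum-supplemented, phenol red-free DMEM; induction by tebufenozide at 100 nM final; compound dose series; cell viability quantified luminescently from ATP.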
HPGD inh – HPGD (human) dehydrogenase inhibition. Potency, µM, hits mostly inhibitors. 150,000 tested, 4.3% active. purified HPGD, NADH fluorescence kinetic, PGE2 substrate. P15428
Target sequence (P15428 whole entry, looked up): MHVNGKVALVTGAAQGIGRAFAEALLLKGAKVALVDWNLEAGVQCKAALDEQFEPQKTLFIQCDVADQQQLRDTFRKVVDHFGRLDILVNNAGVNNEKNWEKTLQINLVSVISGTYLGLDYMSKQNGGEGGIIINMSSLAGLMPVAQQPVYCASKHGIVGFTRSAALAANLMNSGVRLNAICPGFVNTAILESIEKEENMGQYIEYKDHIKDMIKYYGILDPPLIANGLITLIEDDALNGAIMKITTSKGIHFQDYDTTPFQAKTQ
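NADH formation kinetics: reaction with 30 uM PGE2 and 1 mM NAD+ (final), 20 nM enzyme, Tris-HCl pH 8 with Tween 20, after 15 min compound preincubation at room temperature. Fluorescence change, last versus first of five reads.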
Each line names hits and unclear results; the compound was inactive in the other large screens. Most compounds without a hit are left out; they make up all but 9.2% or so of the library. Unless noted, calls come from the whole dose curve; as a rule, active = well fitted inhibition curve with a large enough effect (not every such curve was filed as active); inconclusive = small, poorly fitted or top-dose-only effect, or another doubt; inactive = no such curve, though single readings can be large or run the other way.

COc1cccc(-c2[nH]nc3c2C(c2ccoc2)C(C#N)=C(N)O3)c1 (stereo unspecified)	ALDH1A1 inh 12.6µM, HPGD inh 28.2µM
CCC(Oc1ccc(F)cc1)C(=O)Nc1nc2c(s1)CCCC2 (stereo unspecified)	none (no result: HTT aggregate, ALDH1A1 inh, JMJD2E inh, HTT ATP protect, HPGD inh)
Cn1nc(C(C)(C)C)cc1C(=O)NCc1ccc(N2CCCC2=O)cc1	HTT aggregate 1.8µM, LMNA splice mod inconclusive
O=C(NCc1ccccc1Cl)c1c2c(nc3ccccc13)C(=O)N(C1CCCCC1)C2	none (no result: HTT aggregate, ALDH1A1 inh, JMJD2E inh, HTT ATP protect, HPGD inh)
CCOc1ccc(NC(=O)c2cc(C)nc3c2c(C)nn3-c2cccc(F)c2)cc1	none (no result: HTT aggregate, ALDH1A1 inh, JMJD2E inh, HTT ATP protect, HPGD inh)
CC1CC(NC(=O)c2cnc3n(c2=O)CCS3)CC(C)(C)C1 (stereo unspecified)	JMJD2E inh inconclusive (no result: ALDH1A1 inh, LMNA splice mod, HPGD inh)
Cc1c(C(=O)N2CCOCC2)sc(NC(=O)c2ccc3c(c2)OCO3)c1C#N	HPGD inh inconclusive
CC(C)C[C@@H](CC(=O)N[C@@H](CCC(=O)O)CC(=O)O)NC(=O)[C@@H]1CNCC[C@H]1NC(=O)C[C@H](CCCN)NC(=O)C[C@H](Cc1c[nH]c2ccccc12)NC(=O)[C@@H]1CNCC[C@H]1N	ALDH1A1 inh inconclusive, HTT ATP protect inconclusive (no result: HTT aggregate, LMNA splice mod)
COc1cccc(/C=C/C(=O)c2ccc(NC3=NCCCS3)cc2)c1	ALDH1A1 inh inconclusive (no result: LMNA splice mod, HTT ATP protect, HPGD inh)
CC(=O)/C=C(\C)Nc1ccccc1O	JMJD2E inh inconclusive (no result: ALDH1A1 inh, LMNA splice mod, HPGD inh)
Nc1c(C(=O)NCC2CCCO2)sc(=S)n1-c1ccccc1 (stereo unspecified)	ALDH1A1 inh 14µM, HPGD inh 25µM
COc1ccc(/C=N/Nc2nc(NCc3ccco3)nc(Nc3ccc(OC)cc3)n2)cc1	ALDH1A1 inh 11.2µM, JMJD2E inh inconclusive
COc1ccc(C2C(=O)N(C3CCCCCC3)CC(=O)N2Cc2ccccc2)cc1OC (stereo unspecified)	none
CCC(NC(=O)Nc1nnc(C(F)(F)F)s1)(C(F)(F)F)C(F)(F)F	HTT aggregate 1.58µM, LMNA splice mod inconclusive
CN(C)Cc1c(O)ccc2oc(Cc3ccccc3)cc12	HTT aggregate 4.5µM, LMNA splice mod inconclusive
O=C(CSc1nc(C2CC2)nc2sc3c(c12)CCCC3)NCc1ccco1	none
O=C1CC(N(O)C2CC(=O)N(Cc3ccccc3)C2=O)C(=O)N1Cc1ccccc1 (stereo unspecified)	ALDH1A1 inh 7.1µM, HPGD inh 32µM
CC1CCCCN1S(=O)(=O)c1ccc(C(=O)Nc2sccc2C(N)=O)cc1 (stereo unspecified)	HTT aggregate inconclusive, ALDH1A1 inh 14.1µM, JMJD2E inh inconclusive, LMNA splice mod inconclusive, HPGD inh 28.2µM
Cc1ccc(-n2ncc3c(Nc4ccc5c(c4)OCCO5)ncnc32)cc1C	none (no result: HTT aggregate, ALDH1A1 inh, JMJD2E inh, HTT ATP protect, HPGD inh)
COc1ccc(-c2cc(C(F)F)n3ncc(C(=O)N4CCCc5ccccc54)c3n2)cc1	JMJD2E inh inconclusive (no result: HPGD inh)
CCCN=Cc1ccc(O)cc1	ALDH1A1 inh 8.9µM, LMNA splice mod inconclusive (no result: HPGD inh)
C/C(=N\NC(=O)c1ccc(CN(C)S(=O)(=O)c2ccc(C)cc2)cc1)c1ccc(OC(F)F)cc1	ALDH1A1 inh 25µM, LMNA splice mod inconclusive (no result: HPGD inh)
CCOc1ccc(NC(=O)c2cnn(-c3ccc(C)c(Cl)c3)c2C2CCNCC2)cc1	none (no result: HTT aggregate, ALDH1A1 inh, JMJD2E inh, HTT ATP protect, HPGD inh)
CCOc1ccc2nc(N3CCC(C(=O)N4CCN(C(=O)c5ccco5)CC4)CC3)sc2c1	ALDH1A1 inh 15.8µM, LMNA splice mod inconclusive
O=S(=O)(NCc1csc(-c2ccccc2)n1)c1ccc(Cl)s1	HPGD inh 18µM
COc1ccc(S(=O)(=O)N(CC(=O)Nc2ccc3c(c2)OCO3)c2ccccc2OC)cc1	ALDH1A1 inh inconclusive, LMNA splice mod inconclusive, HPGD inh 15.8µM
C[C@@H](CCc1ccccc1)NC[C@H](O)c1ccc(O)c(C(N)=O)c1	ALDH1A1 inh inconclusive, JMJD2E inh inconclusive, LMNA splice mod inconclusive, HPGD inh inconclusive
Cc1cc(C)c2c(N)c(C(=O)N3CCCCCC3)sc2n1	ALDH1A1 inh inconclusive, JMJD2E inh inconclusive, HPGD inh 1.58µM
COc1ccc(-c2cc(-c3ccccc3)c(C#N)c(S(C)=O)n2)cc1 (stereo unspecified)	ALDH1A1 inh inconclusive, JMJD2E inh inconclusive, LMNA splice mod inconclusive, HTT ATP protect inconclusive, HPGD inh inconclusive
Cc1ccc(S(=O)(=O)N(C)Cc2ccc(C(=O)N/N=C/c3ccc(OC(F)F)cc3)cc2)cc1	ALDH1A1 inh inconclusive
COc1ccccc1Nc1nc(-c2sc(NC(=O)c3ccc([N+](=O)[O-])cc3)nc2C)cs1	ALDH1A1 inh 16µM
Cc1cccc(/C=C/C(=O)c2ccc(NC3=NCCCS3)cc2)c1	LMNA splice mod inconclusive
O=C(Cc1cccs1)N1CCCC(c2nc3c(nnn3Cc3ccc(F)cc3)c(=O)[nH]2)C1 (stereo unspecified)	HPGD inh 28µM
Cc1ccccc1Oc1ccc(NC(=O)C2CC=CCC2C(=O)O)cc1 (stereo unspecified)	ALDH1A1 inh 2.2µM, LMNA splice mod inconclusive (no result: HTT ATP protect)
COc1cc(O)c(C(=O)O)c(O)c1	none (no result: HTT aggregate, HTT ATP protect)
Cc1cc(Cl)ccc1OCC(=O)NC1CCCC1	LMNA splice mod inconclusive, HPGD inh 14µM
O=C(Cc1cccs1)Nc1nc2c(s1)CCCC2	HTT aggregate 3.2µM, ALDH1A1 inh inconclusive, LMNA splice mod inconclusive
COc1cc(O)oc1C=Nc1ccc(Cl)cc1Cl	ALDH1A1 inh 14.1µM, HPGD inh inconclusive
O=C(O)C1Nc2c(C(=O)N3CCOCC3)cccc2C2C=CCC12 (stereo unspecified)	ALDH1A1 inh inconclusive, JMJD2E inh inconclusive, HPGD inh 25µM
CN=CC1=C(O)CC(C)(C)CC1=O	none
COc1ccc(OC)c(-n2nnnc2SCC(=O)N2CCN(C(=O)c3ccco3)CC2)c1	ALDH1A1 inh inconclusive (no result: HPGD inh)
O=C(NCc1ccccc1)c1ccc(Br)o1	HPGD inh 13µM (no result: HTT ATP protect)
COC(=O)C1=NOC2(C=C(Br)C(OC)=C(Br)C2=O)C1 (stereo unspecified)	HTT ATP protect inconclusive (no result: HTT aggregate, JMJD2E inh, LMNA splice mod, HPGD inh)
O=C(c1cc(C(F)(F)F)cc(C(F)(F)F)c1)N1CCC[C@@]2(CCN(Cc3ccccc3)C2)C1	HTT ATP protect inconclusive (no result: HTT aggregate, JMJD2E inh, LMNA splice mod)
COCCNc1nnc(SCC(=O)Nc2sc3c(c2C(=O)c2ccccc2)CCCC3)s1	ALDH1A1 inh 28µM, LMNA splice mod inconclusive
O=C(/C=C/c1ccc(Br)cc1)c1ccc(NC2=NCCCS2)cc1	LMNA splice mod inconclusive, HPGD inh 8.9µM (no result: HTT ATP protect)
Cc1cccc(OCC(=O)Nc2ccccc2C(=O)OCc2cc(=O)n3ccsc3n2)c1	none (no result: HTT aggregate, ALDH1A1 inh, JMJD2E inh, HTT ATP protect, HPGD inh)
